Compounds without any hit were thinned out: in the full panel of roughly 83,000, 20% have a hit.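 Percent growth is the endpoint: 0 to 100 indicates growth inhibition (40 means 60% inhibition), 0 means no net growth, and negative values indicate cell death.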 Calls of active or inactive are those of the source. Rule for the calls: active = growth percent below 10; inactive = the rest.
The compounds below were run on SR leukemia (assay: NCI-60 one-dose screen, 48 h (100 = growth as untreated, 0 = no growth, -100 = all killed)). Settings: 10 µM unless noted.

SMILES	growth
COc1ccc2c(c1)c(CC(=O)[Se]CC#N)c(C)n2C(=O)c1ccc(Cl)cc1	3.49% (active)
C=C(C)[C@@H]1CC[C@]2(COCCCNCCC#N)CC[C@]3(C)[C@H](CC[C@@H]4[C@@]5(C)CC[C@H](OCCCNCCC#N)C(C)(C)[C@@H]5CC[C@]43C)[C@@H]12	-18.4% (active)
CCN1CCN(Cc2cn(-c3ccc(S(N)(=O)=O)cc3)nn2)CC1	102% (inactive)
COc1cc(OC)c(/C=C/S(=O)(=O)Cc2ccc(OC)c(NCC(=O)NO)c2)c(OC)c1	12.2% (inactive)
CS(=O)(=O)Nc1cc(-c2ccc3ncc(C#N)c(NCc4ccccc4O)c3c2)cnc1Cl	6.89% (active)
CC1(C)[C@@H](O)CC[C@]2(C)[C@H]3CC[C@@H]4[C@H]5[C@H](C(=O)/C=C\c6ccncc6)CC[C@]5(O)CC[C@@]4(C)[C@]3(C)CC[C@@H]12	4.32% (active)
COc1ccccc1N1CCN(C2=CC(=O)C(C)=C(C)C2=O)CC1	119% (inactive)
O=C(CSc1nnc(-c2ccc(Cl)cc2)n1-c1ccccc1)Nc1cccc(Cl)c1	21.4% (inactive)
COc1ccccc1C(=O)Nc1cccc2c1C(=O)C(=O)C=C2	58.2% (inactive)
CCc1cccc(NC(=O)CNc2cc(S(=O)(=O)N(C)C)cc(C)c2C)c1	83.8% (inactive)
O=C(NNc1nc2cc(F)c(F)cc2n2c(CN3CC4CNCC4C3)ccc12)c1ncccn1 (stereo unspecified)	1.34% (active)
NC(N)=Nc1ccc(Nc2cccc(Nc3ccc(Cl)c(C(F)(F)F)c3)c2)cn1	-31.7% (active)
CCN(CC)c1ccc(NC2=C(Cl)C(=O)c3nc(C)ccc3C2=O)cc1	7.24% (active)
CC1(C)CC[C@]2(CN)CC[C@]3(C)C(=CC[C@@H]4[C@@]5(C)CCCNC(C)(C)[C@@H]5CC[C@]43C)[C@H]2C1	61.7% (inactive)
NC(=O)c1cccc(-n2ccc3cc(NC(=O)Nc4ccc(N5CCOCC5)c(C(F)(F)F)c4)ccc32)n1	-23.5% (active)
C#CCn1cccc1CNc1ccc(OC)cc1	-36.1% (active)
O=C1[C@@H]2Cc3c([nH]c4ccccc34)[C@H](c3c(Cl)cccc3Cl)N2C(=O)CN1C1CCN(CC2CCCCC2)CC1	-0.527% (active)
C#CCC#CCN1CCC[C@H]1C(=O)NCC(=O)OC	118% (inactive)
COc1ccc(-c2cc(-c3ccc(Cl)cc3)c(C#N)c(=O)n2Cc2ccc(C(=O)O)cc2)cc1	28.9% (inactive)

SMILES	growth
COc1ccc2c(c1)Oc1nc(N)c(C#N)c(N)c1C2Sc1ccc(C)cc1 (stereo unspecified)	0.429% (active)
N#Cc1cccc(CN2CCc3ncn(Cc4ccc(Cl)cc4)c(=O)c3C2)c1	36.2% (inactive)
Cc1nc2ncc(-c3ccc4ncnc(NCc5ccccc5)c4c3)cc2[nH]1	78.3% (inactive)
N=c1c2cc(-c3ccccc3)oc2ncn1/N=C/c1ccc(Cl)cc1	35.3% (inactive)
COc1ccc(N2C(=O)c3cc(Cl)ccc3NC2SCc2ccccc2)cc1 (stereo unspecified)	103% (inactive)
COc1c(N2CC3CCCNC3C2)c(F)cc2c(=O)c(C(=O)N/N=C/c3c[nH]c4ccccc34)cn(C3CC3)c12 (stereo unspecified)	-12.2% (active)
NC/C(=C/F)COc1ccc2nc(NCc3cccnc3)oc2c1	101% (inactive)
C=CC(=O)N1CCC=C(c2cc3c(N[C@H](C)c4ccccc4)ncnc3[nH]2)C1	32.9% (inactive)
CS(=O)(=O)Nc1cc(-c2ccc3ncc(C#N)c(Nc4cccc(Cl)c4F)c3c2)cnc1Cl	1.4% (active)
CCCn1cnc2c(c1=N)C(c1ccc(F)cc1)c1sc3c(CC)cccc3c1O2 (stereo unspecified)	1.23% (active)
O=S(=O)(NCCCNc1nccc(-c2[nH]c(-c3ccccc3)nc2-c2ccc(Cl)c(O)c2)n1)c1cccc2ccccc12	17.8% (inactive)
N#Cc1cnc2ccc(-c3cnc(N)nc3)cc2c1N1CCc2cc(F)c(Cl)cc21	8.58% (active)
CNc1ncc2cc(-c3ccc(-c4ncccc4F)cc3Cl)c(=O)n(CC3OCC(N)CO3)c2n1 (stereo unspecified)	32.2% (inactive)
ClC(Cl)c1nc(-c2ccco2)n2nc(-c3ccccc3)cc2n1	87.3% (inactive)
NC(N)=Nc1ccc(Oc2cccc(Nc3ccc(Cl)cc3)c2)cn1	-57.8% (active)
CC1=CC(=O)C2=C(C)CC(OC(=O)CCc3ccccc3)[C@@H]3[C@H](OC(=O)[C@@H]3C)[C@@H]12 (stereo partly specified)	86.8% (inactive)
CC/C(=C/c1cc(OC)ccc1O)c1ccc2cc(OC)ccc2[o+]1	18.3% (inactive)
COc1ccc(C(=O)c2c(N)c(C#N)cn2-c2ccccc2OC)cc1	16.1% (inactive)
CCc1ccc(SC2c3ccc(N(CC)CC)cc3Oc3nc(N)c(C#N)c(N)c32)cc1 (stereo unspecified)	-0.413% (active)

Each compound was assayed on RPMI-8226 leukemia in the same assay as above. Settings: 10 µM unless noted.

SMILES	growth
COc1ccc2c(c1)c(CC(=O)[Se]CC#N)c(C)n2C(=O)c1ccc(Cl)cc1	20.5% (inactive)
C=C(C)[C@@H]1CC[C@]2(COCCCNCCC#N)CC[C@]3(C)[C@H](CC[C@@H]4[C@@]5(C)CC[C@H](OCCCNCCC#N)C(C)(C)[C@@H]5CC[C@]43C)[C@@H]12	34% (inactive)
CCN1CCN(Cc2cn(-c3ccc(S(N)(=O)=O)cc3)nn2)CC1	109% (inactive)
COc1cc(OC)c(/C=C/S(=O)(=O)Cc2ccc(OC)c(NCC(=O)NO)c2)c(OC)c1	20.2% (inactive)
CS(=O)(=O)Nc1cc(-c2ccc3ncc(C#N)c(NCc4ccccc4O)c3c2)cnc1Cl	-21% (active)
CC1(C)[C@@H](O)CC[C@]2(C)[C@H]3CC[C@@H]4[C@H]5[C@H](C(=O)/C=C\c6ccncc6)CC[C@]5(O)CC[C@@]4(C)[C@]3(C)CC[C@@H]12	12.1% (inactive)
COc1ccccc1N1CCN(C2=CC(=O)C(C)=C(C)C2=O)CC1	101% (inactive)
O=C(CSc1nnc(-c2ccc(Cl)cc2)n1-c1ccccc1)Nc1cccc(Cl)c1	34.5% (inactive)
COc1ccccc1C(=O)Nc1cccc2c1C(=O)C(=O)C=C2	88.3% (inactive)
CCc1cccc(NC(=O)CNc2cc(S(=O)(=O)N(C)C)cc(C)c2C)c1	65.7% (inactive)
O=C(NNc1nc2cc(F)c(F)cc2n2c(CN3CC4CNCC4C3)ccc12)c1ncccn1 (stereo unspecified)	18.7% (inactive)
NC(N)=Nc1ccc(Nc2cccc(Nc3ccc(Cl)c(C(F)(F)F)c3)c2)cn1	13% (inactive)
CCN(CC)c1ccc(NC2=C(Cl)C(=O)c3nc(C)ccc3C2=O)cc1	2.6% (active)
CC1(C)CC[C@]2(CN)CC[C@]3(C)C(=CC[C@@H]4[C@@]5(C)CCCNC(C)(C)[C@@H]5CC[C@]43C)[C@H]2C1	81.3% (inactive)
NC(=O)c1cccc(-n2ccc3cc(NC(=O)Nc4ccc(N5CCOCC5)c(C(F)(F)F)c4)ccc32)n1	-30.7% (active)
C#CCn1cccc1CNc1ccc(OC)cc1	-58.8% (active)
O=C1[C@@H]2Cc3c([nH]c4ccccc34)[C@H](c3c(Cl)cccc3Cl)N2C(=O)CN1C1CCN(CC2CCCCC2)CC1	38.4% (inactive)
C#CCC#CCN1CCC[C@H]1C(=O)NCC(=O)OC	113% (inactive)
COc1ccc(-c2cc(-c3ccc(Cl)cc3)c(C#N)c(=O)n2Cc2ccc(C(=O)O)cc2)cc1	79.9% (inactive)

SMILES	growth
COc1ccc2c(c1)Oc1nc(N)c(C#N)c(N)c1C2Sc1ccc(C)cc1 (stereo unspecified)	-19% (active)
N#Cc1cccc(CN2CCc3ncn(Cc4ccc(Cl)cc4)c(=O)c3C2)c1	22.4% (inactive)
Cc1nc2ncc(-c3ccc4ncnc(NCc5ccccc5)c4c3)cc2[nH]1	75.5% (inactive)
N=c1c2cc(-c3ccccc3)oc2ncn1/N=C/c1ccc(Cl)cc1	80.9% (inactive)
COc1ccc(N2C(=O)c3cc(Cl)ccc3NC2SCc2ccccc2)cc1 (stereo unspecified)	107% (inactive)
COc1c(N2CC3CCCNC3C2)c(F)cc2c(=O)c(C(=O)N/N=C/c3c[nH]c4ccccc34)cn(C3CC3)c12 (stereo unspecified)	78.2% (inactive)
NC/C(=C/F)COc1ccc2nc(NCc3cccnc3)oc2c1	120% (inactive)
C=CC(=O)N1CCC=C(c2cc3c(N[C@H](C)c4ccccc4)ncnc3[nH]2)C1	41.8% (inactive)
CS(=O)(=O)Nc1cc(-c2ccc3ncc(C#N)c(Nc4cccc(Cl)c4F)c3c2)cnc1Cl	-36.9% (active)
CCCn1cnc2c(c1=N)C(c1ccc(F)cc1)c1sc3c(CC)cccc3c1O2 (stereo unspecified)	4.79% (active)
O=S(=O)(NCCCNc1nccc(-c2[nH]c(-c3ccccc3)nc2-c2ccc(Cl)c(O)c2)n1)c1cccc2ccccc12	9.64% (active)
N#Cc1cnc2ccc(-c3cnc(N)nc3)cc2c1N1CCc2cc(F)c(Cl)cc21	-16.9% (active)
CNc1ncc2cc(-c3ccc(-c4ncccc4F)cc3Cl)c(=O)n(CC3OCC(N)CO3)c2n1 (stereo unspecified)	96.1% (inactive)
ClC(Cl)c1nc(-c2ccco2)n2nc(-c3ccccc3)cc2n1	-25.5% (active)
NC(N)=Nc1ccc(Oc2cccc(Nc3ccc(Cl)cc3)c2)cn1	-41.8% (active)
CC1=CC(=O)C2=C(C)CC(OC(=O)CCc3ccccc3)[C@@H]3[C@H](OC(=O)[C@@H]3C)[C@@H]12 (stereo partly specified)	74.7% (inactive)
CC/C(=C/c1cc(OC)ccc1O)c1ccc2cc(OC)ccc2[o+]1	79.4% (inactive)
COc1ccc(C(=O)c2c(N)c(C#N)cn2-c2ccccc2OC)cc1	35.9% (inactive)
CCc1ccc(SC2c3ccc(N(CC)CC)cc3Oc3nc(N)c(C#N)c(N)c32)cc1 (stereo unspecified)	-29.6% (active)
